Test results: PubChem BioAssay (NCATS)
Inconclusive results are not listed. Activity calls are given as the source filed them. Unless noted, calls come from the whole dose curve; as a rule, active = well fitted curve in the direction sought with a large enough effect; inconclusive = small, poorly fitted or top-dose-only effect, or another doubt; inactive = no such curve, though single readings can be large; an effect the other way counts as inactive or inconclusive.

Key:
[1] = NS1 protein of Zika virus - qHTS assay to identify small molecule inhibitors in human HEK 293 cells (AID 1347053); note: series mostly up to about 46 µM; nearly all actives have a fitted effect of over 55% in size
How it was run: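 HEK 293; 20 h pre-culture, 37 C/5% CO2; cpd 1 h pre-infection; ZIKV MR766, MOI = 0.5, 24 h, 37 C; TR-FRET NS1 readout (two anti-NS1 Abs); norm. to no-virus vs infected.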

[2] = qHTS for Inhibitors of the Functional Ribonucleoprotein Complex (vRNP) of Lassa (LASV) Arenavirus: LASV Primary Screen - GLuc reporter signal (AID 1347082; calls by dose curve; tested in HEK293 reporter line; note: series mostly up to about 57 µM; nearly all actives have a fitted effect of over 60% in size)
[3] = qHTS for Inhibitors of the Functional Ribonucleoprotein Complex (vRNP) of Lassa (LASV) Arenavirus: Viability assay - alamar blue signal for LASV Primary Screen (AID 1347083; calls by dose curve; tested in HEK293 reporter line; note: series mostly up to about 57 µM; nearly all actives have a fitted effect of over 80% in size)
[4] = qHTS for Inhibitors of the Functional Ribonucleoprotein Complex (vRNP) of Lymphocytic Choriomeningitis Arenaviruses (LCMV): Viability assay - alamar blue signal for LCMV Primary Screen (AID 1347085; calls by dose curve; tested in HEK293 reporter line; note: series mostly up to about 57 µM; nearly all actives have a fitted effect of over 80% in size)
[5] = target: Nucleoprotein (Lymphocytic choriomeningitis virus (strain Armstrong)) (UniProt P09992); assay: qHTS for Inhibitors of the Functional Ribonucleoprotein Complex (vRNP) of Lymphocytic Choriomeningitis Arenaviruses (LCMV): LCMV Primary Screen - GLuc reporter signal (AID 1347086; calls by dose curve; note: series mostly up to about 57 µM; nearly all actives have a fitted effect of over 70% in size)
Chain of Nucleoprotein (Lymphocytic choriomeningitis virus (strain Armstrong)) (P09992 whole entry, looked up): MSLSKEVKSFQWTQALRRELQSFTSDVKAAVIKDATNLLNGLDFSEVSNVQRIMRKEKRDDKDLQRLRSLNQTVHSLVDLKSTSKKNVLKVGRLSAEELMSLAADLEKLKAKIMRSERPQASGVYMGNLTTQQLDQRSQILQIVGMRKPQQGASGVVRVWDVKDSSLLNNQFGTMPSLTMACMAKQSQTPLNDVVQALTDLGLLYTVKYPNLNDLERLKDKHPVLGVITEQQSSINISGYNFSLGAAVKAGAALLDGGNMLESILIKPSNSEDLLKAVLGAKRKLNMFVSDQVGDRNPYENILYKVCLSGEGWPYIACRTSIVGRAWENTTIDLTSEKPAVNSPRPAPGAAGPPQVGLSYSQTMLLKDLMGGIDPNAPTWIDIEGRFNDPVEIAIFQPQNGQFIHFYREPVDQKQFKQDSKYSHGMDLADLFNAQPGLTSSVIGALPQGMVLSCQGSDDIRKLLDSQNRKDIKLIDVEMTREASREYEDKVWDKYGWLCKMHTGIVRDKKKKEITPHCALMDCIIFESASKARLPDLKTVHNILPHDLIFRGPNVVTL

[6] = qHTS of pediatric cancer cell lines to identify multiple opportunities for drug repurposing: Primary screen for TC32 cells (AID 1347089); note: nearly all actives have a fitted effect of over 60% in size
How it was run: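 Luminescent ATP read-out (CellTiter-Glo) of metabolically active TC32 cells after 48 h exposure. Concentration-response curves came from 11-point (MIPE, 0.78 nM–46 µM) or 8-point (NPC, 0.59 nM–46 µM) primary titrations; follow-up used 11 points.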

[7] = qHTS of pediatric cancer cell lines to identify multiple opportunities for drug repurposing: Primary screen for DAOY cells (AID 1347090); note: series mostly up to about 46 µM; nearly all actives have a fitted effect of over 55% in size
How it was run: (§1)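 Eight- or eleven-point concentration series, 48 h treatment at 37 degrees C in growth media; readout CellTiter-Glo luminescence. Potency and efficacy were taken from the concentration-response curves.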

[8] = qHTS of pediatric cancer cell lines to identify multiple opportunities for drug repurposing: Primary screen for SJ-GBM2 cells (AID 1347091)
How it was run: as §1

[9] = qHTS of pediatric cancer cell lines to identify multiple opportunities for drug repurposing: Primary screen for A673 cells (AID 1347092); note: nearly all actives have a fitted effect of over 45% in size
How it was run: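 Cell viability of A673 measured by CellTiter-Glo ATP luminescence after 48 hours compound exposure. Dilution series spanned 0.78 nM to 46 µM (MIPE, 11-point) or 0.59 nM to 46 µM (NPC, 8-point); bortezomib 2.3 uM positive control.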

[10] = qHTS of pediatric cancer cell lines to identify multiple opportunities for drug repurposing: Primary screen for SK-N-MC cells (AID 1347093); note: series mostly up to about 46 µM
How it was run: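 Metabolically active cells were quantified by ATP-dependent luminescence (CellTiter-Glo, 15 min at room temperature) following 48 h treatment. Cells had been plated at 500-1,000 per well and settled for 5 h beforehand.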

[11] = qHTS of pediatric cancer cell lines to identify multiple opportunities for drug repurposing: Primary screen for BT-37 cells (AID 1347094); note: series mostly up to about 57 µM
How it was run: (§2)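 Luminescence from CellTiter-Glo served as readout of metabolically active cells after 48 h compound exposure. Titrations: MIPE 11-point, from 0.78 nM; NPC 8-point, from 0.59 nM (final). Concentration-response curves came straight from the primary screen.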

[12] = qHTS of pediatric cancer cell lines to identify multiple opportunities for drug repurposing: Primary screen for NB-EBc1 cells (AID 1347095)
How it was run: as §2

[13] = qHTS of pediatric cancer cell lines to identify multiple opportunities for drug repurposing: Primary screen for U-2 OS cells (AID 1347096); note: nearly all actives have a fitted effect of over 50% in size
How it was run: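 Cells (500-1,000/well) in growth media were settled 5 h at 37 degrees C, then given compounds for 48 h. Viability was read as CellTiter-Glo luminescence. Primary runs used MIPE at 11 points (0.78 nM-46 µM) and NPC at 8 points (0.59 nM-46 µM); follow-ups used 11 points.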

[14] = qHTS of pediatric cancer cell lines to identify multiple opportunities for drug repurposing: Primary screen for Saos-2 cells (AID 1347097); note: nearly all actives have a fitted effect of over 40% in size; note: potency is the fitted concentration of half-maximal effect
How it was run: as §2

[15] = target: Atrial natriuretic peptide receptor 1 (Homo sapiens) (UniProt P16066); assay: Natriuretic polypeptide receptor (hNpr1) antagonism - Pilot screen (AID 1347049; calls by dose curve;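 note: agonist-evoked cGMP luminescence read 20 min after hNppA addition; series mostly up to about 58 µM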)
Chain of Atrial natriuretic peptide receptor 1 (Homo sapiens) (P16066 whole entry, looked up): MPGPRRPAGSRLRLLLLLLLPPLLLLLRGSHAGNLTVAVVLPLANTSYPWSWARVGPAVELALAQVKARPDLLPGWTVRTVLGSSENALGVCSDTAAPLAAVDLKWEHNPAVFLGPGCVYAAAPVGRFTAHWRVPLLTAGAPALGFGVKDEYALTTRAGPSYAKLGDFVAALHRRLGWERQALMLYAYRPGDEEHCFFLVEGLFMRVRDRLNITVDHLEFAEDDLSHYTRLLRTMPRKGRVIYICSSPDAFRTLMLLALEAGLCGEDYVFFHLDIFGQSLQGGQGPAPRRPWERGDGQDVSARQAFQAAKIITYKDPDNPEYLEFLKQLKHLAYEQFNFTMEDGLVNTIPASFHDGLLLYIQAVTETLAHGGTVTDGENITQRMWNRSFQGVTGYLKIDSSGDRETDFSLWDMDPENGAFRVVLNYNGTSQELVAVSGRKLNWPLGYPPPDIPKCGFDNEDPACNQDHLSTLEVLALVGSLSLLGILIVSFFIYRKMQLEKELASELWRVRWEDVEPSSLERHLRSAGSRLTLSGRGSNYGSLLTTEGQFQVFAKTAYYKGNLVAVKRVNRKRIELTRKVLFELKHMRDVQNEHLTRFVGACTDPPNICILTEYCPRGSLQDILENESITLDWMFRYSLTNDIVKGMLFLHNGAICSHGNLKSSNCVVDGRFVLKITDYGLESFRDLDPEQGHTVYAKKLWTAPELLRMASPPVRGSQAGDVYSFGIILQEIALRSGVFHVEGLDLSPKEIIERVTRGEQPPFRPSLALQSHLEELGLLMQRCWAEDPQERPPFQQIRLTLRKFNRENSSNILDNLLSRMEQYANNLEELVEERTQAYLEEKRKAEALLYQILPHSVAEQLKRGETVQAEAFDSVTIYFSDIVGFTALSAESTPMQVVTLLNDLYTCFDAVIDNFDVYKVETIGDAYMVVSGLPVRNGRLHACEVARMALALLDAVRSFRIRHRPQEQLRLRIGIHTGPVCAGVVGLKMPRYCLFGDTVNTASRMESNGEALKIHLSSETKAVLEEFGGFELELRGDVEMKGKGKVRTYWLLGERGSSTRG
How it was run: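 HEK293 cells co-expressing hNpr1 and the GloSensor pGS-40F cGMP luciferase sensor were preloaded with 2% GloSensor reagent for 2 h. Compounds were added for 30 min at room temperature, then cells were stimulated with 0.1 nM hNppA for 20 min before luminescence readout.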

[16] = target: Atrial natriuretic peptide receptor 2 (Homo sapiens) (UniProt P20594); assay: Natriuretic polypeptide receptor (hNpr2) antagonism - Pilot subtype selectivity assay (AID 1347050; calls by dose curve)
Chain of Atrial natriuretic peptide receptor 2 (Homo sapiens) (P20594 whole entry, looked up): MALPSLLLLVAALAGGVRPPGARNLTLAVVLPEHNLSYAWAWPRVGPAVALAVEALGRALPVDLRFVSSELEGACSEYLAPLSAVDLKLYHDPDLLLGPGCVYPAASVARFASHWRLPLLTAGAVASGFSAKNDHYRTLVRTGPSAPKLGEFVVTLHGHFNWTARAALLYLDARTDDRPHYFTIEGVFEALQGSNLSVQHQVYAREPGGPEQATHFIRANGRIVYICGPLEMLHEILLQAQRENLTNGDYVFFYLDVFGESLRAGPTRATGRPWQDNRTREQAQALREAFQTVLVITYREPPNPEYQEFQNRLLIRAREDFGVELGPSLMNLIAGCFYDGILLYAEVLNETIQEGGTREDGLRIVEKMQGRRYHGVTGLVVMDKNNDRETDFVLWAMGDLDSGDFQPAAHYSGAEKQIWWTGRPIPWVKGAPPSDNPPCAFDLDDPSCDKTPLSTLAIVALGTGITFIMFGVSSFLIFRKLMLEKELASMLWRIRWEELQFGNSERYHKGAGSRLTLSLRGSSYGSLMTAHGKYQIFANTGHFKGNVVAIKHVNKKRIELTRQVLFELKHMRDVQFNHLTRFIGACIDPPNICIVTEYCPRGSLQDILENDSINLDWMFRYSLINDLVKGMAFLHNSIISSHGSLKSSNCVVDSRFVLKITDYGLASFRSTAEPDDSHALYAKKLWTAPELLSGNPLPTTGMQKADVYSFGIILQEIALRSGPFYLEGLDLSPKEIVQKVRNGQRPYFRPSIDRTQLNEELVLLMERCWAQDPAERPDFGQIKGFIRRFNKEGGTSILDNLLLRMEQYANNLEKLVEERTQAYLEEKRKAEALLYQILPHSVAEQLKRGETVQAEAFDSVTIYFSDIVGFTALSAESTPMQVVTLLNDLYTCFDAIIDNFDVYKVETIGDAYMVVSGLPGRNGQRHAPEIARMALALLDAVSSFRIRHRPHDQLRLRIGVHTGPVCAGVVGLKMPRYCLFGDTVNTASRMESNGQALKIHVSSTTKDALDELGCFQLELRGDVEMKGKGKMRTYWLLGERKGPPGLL
How it was run: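 cGMP-sensor HEK293/hNpr2 cells; 2% GloSensor reagent 2 h RT; compounds 30 min; baseline luminescence read; 1 nM hNppC agonist 20 min RT; final luminescence read by CCD camera. Antagonism = reduced post-agonist signal.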

[17] = target: T1, Tyrosine-protein phosphatase non-receptor type substrate 1 (Homo sapiens) + Leukocyte surface antigen CD47 (Homo sapiens) (UniProt P78324+Q08722); assay: CD47-SIRPalpha protein protein interaction - LANCE assay qHTS validation (AID 1347057; active = well fitted curve in the direction sought with a large enough effect in the signal ratio, with a control signal flat, not every such curve was filed as active; the % refers to the signal ratio; note: series mostly up to about 38 µM)
T1 sequence (P78324 whole entry, looked up): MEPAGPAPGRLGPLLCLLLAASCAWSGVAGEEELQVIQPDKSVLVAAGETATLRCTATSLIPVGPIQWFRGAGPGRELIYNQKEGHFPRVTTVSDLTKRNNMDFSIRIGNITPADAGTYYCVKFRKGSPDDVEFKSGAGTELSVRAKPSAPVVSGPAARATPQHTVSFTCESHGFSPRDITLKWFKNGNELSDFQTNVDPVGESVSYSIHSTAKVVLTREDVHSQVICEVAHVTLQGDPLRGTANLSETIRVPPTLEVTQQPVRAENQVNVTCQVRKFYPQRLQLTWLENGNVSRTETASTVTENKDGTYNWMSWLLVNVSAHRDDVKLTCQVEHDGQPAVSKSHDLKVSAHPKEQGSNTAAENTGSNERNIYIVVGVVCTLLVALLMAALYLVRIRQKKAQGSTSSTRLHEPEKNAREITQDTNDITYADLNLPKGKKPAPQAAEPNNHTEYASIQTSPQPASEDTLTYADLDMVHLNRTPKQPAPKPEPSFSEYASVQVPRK
T1 sequence (Q08722 whole entry, looked up): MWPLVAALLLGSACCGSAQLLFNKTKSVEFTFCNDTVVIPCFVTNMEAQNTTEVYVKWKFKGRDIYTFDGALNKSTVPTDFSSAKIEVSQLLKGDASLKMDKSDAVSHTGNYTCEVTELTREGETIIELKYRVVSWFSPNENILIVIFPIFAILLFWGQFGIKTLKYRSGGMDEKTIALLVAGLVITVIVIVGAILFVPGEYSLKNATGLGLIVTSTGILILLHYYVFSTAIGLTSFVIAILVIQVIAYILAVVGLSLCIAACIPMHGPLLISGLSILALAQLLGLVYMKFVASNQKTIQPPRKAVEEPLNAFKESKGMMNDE
How it was run: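 First, His-tagged CD47 and Eu-labelled anti-His antibody met the compound for 30 min; next, site-specifically biotinylated SIRPalpha was added for 30 min; finally streptavidin-APC was added before reading the TR-FRET ratio.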

[18] = target: T1, Tyrosine-protein phosphatase non-receptor type substrate 1 (Homo sapiens) + Leukocyte surface antigen CD47 (Homo sapiens); assay: CD47-SIRPalpha protein protein interaction - HTRF assay qHTS validation (AID 1347058; active = well fitted curve in the direction sought with a large enough effect in the signal ratio, not every such curve was filed as active; the % refers to the signal ratio; note: series mostly up to about 38 µM)
How it was run: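 TR-FRET read (Ch1/Ch2 ratio) of soluble extracellular CD47 and Avi-biotinylated SIRPalpha domains in PBS pH 7.4 with 0.05% IGEPAL; 7-point compound titration. Sequential 30 min room-temperature steps; non-biotinylated SIRPalpha as control inhibitor.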

[19] = target: T1, Tyrosine-protein phosphatase non-receptor type substrate 1 (Homo sapiens) + Leukocyte surface antigen CD47 (Homo sapiens); assay: CD47-SIRPalpha protein protein interaction - Alpha assay qHTS validation (AID 1347059);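 note: bead proximity luminescence from CD47 binding SIRPalpha after compound preincubation with SIRPalpha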
How it was run: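 Soluble extracellular domains: Avi-tag biotinylated SIRPalpha (25 nM) preincubated 30 min RT with compound, then 6His-CD47 (12.5 nM) 30 min; Ni-NTA acceptor and streptavidin donor beads (10 ug/mL) 30 min, AlphaScreen read. PBS pH 7.4, 0.05% IGEPAL.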

[20] = target: Parathyroid hormone/parathyroid hormone-related peptide receptor (Homo sapiens) (UniProt Q03431); assay: qHTS for PTHR1 Agonists: Optimization Screen against the NCGC LOPAC library (AID 1347079);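 note: GloSensor cAMP luminescence in HEK-293 GP2 cells expressing human PTHR1 with IBMX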
Chain of Parathyroid hormone/parathyroid hormone-related peptide receptor (Homo sapiens) (Q03431 whole entry, looked up): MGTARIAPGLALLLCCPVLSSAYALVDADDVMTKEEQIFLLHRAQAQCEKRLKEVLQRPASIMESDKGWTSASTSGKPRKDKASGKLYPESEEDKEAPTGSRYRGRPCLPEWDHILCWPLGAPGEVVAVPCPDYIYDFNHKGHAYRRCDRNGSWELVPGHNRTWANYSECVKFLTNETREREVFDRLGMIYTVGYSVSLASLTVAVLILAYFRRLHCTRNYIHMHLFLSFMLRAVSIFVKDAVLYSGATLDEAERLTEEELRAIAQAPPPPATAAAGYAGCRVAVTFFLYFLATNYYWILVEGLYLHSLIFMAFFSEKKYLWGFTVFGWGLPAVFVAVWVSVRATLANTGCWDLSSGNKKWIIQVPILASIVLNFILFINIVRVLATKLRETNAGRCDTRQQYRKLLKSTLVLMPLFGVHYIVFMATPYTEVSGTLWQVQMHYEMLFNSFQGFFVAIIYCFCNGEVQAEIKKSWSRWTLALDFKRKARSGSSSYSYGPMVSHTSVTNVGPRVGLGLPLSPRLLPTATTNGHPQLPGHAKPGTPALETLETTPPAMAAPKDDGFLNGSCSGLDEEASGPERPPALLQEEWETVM
How it was run: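 Agonist readout: GloSensor cAMP luminescence, read after 15 min at room temperature. HEK-293-derived GP2 line carries PTHR1; compounds tested as a titration for 1 hr at 37C in presence of IBMX. M-PTH (1-15) served as control.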

Measured: Potency

COP(=S)(OC)Oc1ccc(Sc2ccc(OP(=S)(OC)OC)cc2)cc1
not listed: [15] | [16] | [17] | [18] | [19] | [20]
inactive: all other assays above

CCN(CC)CCOC(=O)C(C)(c1ccccc1)c1ccccc1
not listed: [15] | [16] | [17] | [18] | [19] | [20]
inactive: all other assays above

Cc1nc2ccccc2c(=O)n1-c1ccccc1Cl
not listed: [14] | [15] | [16] | [17] | [18] | [19] | [20]
inactive: all other assays above

O=c1n(Cl)c(=O)n(Cl)c(=O)n1Cl
not listed: [15] | [16] | [17] | [18] | [19] | [20]
inactive: all other assays above

Cc1ccc(N=CN(C)C=Nc2ccc(C)cc2C)c(C)c1
not listed: [15] | [16] | [17] | [18] | [19] | [20]
inactive: all other assays above

O=C(O)c1nn(Cc2ccc(Cl)cc2Cl)c2ccccc12
not listed: [11]
inactive: all other assays above

COc1cc(N)c(Cl)cc1C(=O)NC1CN2CCC1CC2 (configuration not stated)
not listed: [15] | [16] | [17] | [18] | [19] | [20]
inactive: all other assays above

CCCC[N+]1(C)[C@@H]2CC(OC(=O)[C@H](CO)c3ccccc3)C[C@H]1[C@@H]1O[C@@H]12 (some centres not stated)
not listed: [15] | [16] | [17] | [18] | [19] | [20]
inactive: all other assays above

Cc1cccc(Cc2cnc[nH]2)c1C
active: [14] 29.9 µM
not listed: [15] | [16] | [17] | [18] | [19] | [20]
inactive: all other assays above

O=C(O)CCCCCCNC1c2ccccc2CCc2ccccc21
not listed: [14] | [15] | [16] | [17] | [18] | [19] | [20]
inactive: all other assays above

COc1ccc(C(=O)N2CCCC2=O)cc1
not listed: [10]
inactive: all other assays above

NCc1cccnc1
not listed: [15] | [16] | [17] | [18] | [19] | [20]
inactive: all other assays above

CCS(=O)(=O)C(C)(C)S(=O)(=O)CC
not listed: [14] | [15] | [16] | [17] | [18] | [19] | [20]
inactive: all other assays above

NC(=O)OCCCc1ccccc1
not listed: [15] | [16] | [17] | [18] | [19] | [20]
inactive: all other assays above

CCC1(c2ccccc2)CCC(=O)NC1=O (configuration not stated)
not listed: [14] | [15] | [16] | [17] | [18] | [19] | [20]
inactive: all other assays above

C=CCN1CC[C@]23CCCC[C@H]2[C@H]1Cc1ccc(O)cc13
not listed: [14] | [15] | [16] | [17] | [18] | [19] | [20]
inactive: all other assays above

C1CN2CCC1CC2
not listed: [15] | [16] | [17] | [18] | [19] | [20]
inactive: all other assays above

ClCc1cccc(Cl)c1
not listed: [15] | [16] | [17] | [18] | [19] | [20]
inactive: all other assays above
